Rows were chosen to be rich in hits. Some 1.3% of all compounds tested hit in one or more screens of this group.
HIF act = HIF pathway transcriptional activation; U2OS HRE-luciferase reporter, luminescence; normalized: DMSO 0%, desferrioxamine 100%; activation, % at 7.5 µM (by protocol); 0.32% of 300,000 active; AID 1910;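 active = mean activation of at least 10% of the iron chelator positive control signal, with at least half of replicates also reaching 10%; inconclusive = mean and replicate majority disagree about reaching 10%; inactive = mean and most replicates under 10%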
C2C12 statin = suppression of simvastatin myotoxicity | rescue of ATP level, % at 7.49 µM | 0.78% of 330,000 active | AID 602340 | C2C12 myotubes + simvastatin, ATP luminescence, 48 h; scaled: DMSO 0, geranylgeraniol control 100;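 active = mean ATP rescue above about 67%, or every replicate alone reaching that limit, limit read from the data, passing the limit was not always enough; inconclusive = no clear call, values can overlap the other calls; inactive = mean under the limit and some replicate under it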;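 note: myotubes were challenged with 10 µM simvastatin during compound exposure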
Rce1 inhib = blocks yeast Ras-converting enzyme; Q03530; yeast membranes, quenched prenylated peptide cleavage fluorescence; calls only; 0.27% of 290,000 active;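 active = fall in fluorescence gain of 50% or more versus controls, with final raw signal at or below 3038400; inconclusive = same 50% fall but final raw signal above 3038400; inactive = fall in fluorescence gain under 50%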;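 note: plate controls were neutral control wells for no effect and wells lacking membranes for full effect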
Target sequence (Q03530 whole entry, looked up): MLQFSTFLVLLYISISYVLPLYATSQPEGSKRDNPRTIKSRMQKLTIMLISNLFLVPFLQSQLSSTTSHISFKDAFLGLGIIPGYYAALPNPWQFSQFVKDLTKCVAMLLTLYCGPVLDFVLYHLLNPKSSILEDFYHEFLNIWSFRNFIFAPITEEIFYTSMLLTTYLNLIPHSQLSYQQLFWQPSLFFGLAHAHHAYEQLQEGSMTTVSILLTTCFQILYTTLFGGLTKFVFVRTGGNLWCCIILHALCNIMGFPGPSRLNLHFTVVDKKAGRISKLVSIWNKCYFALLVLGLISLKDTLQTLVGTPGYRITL
AI-2 QS modul = modulates the Vibrio harveyi AI-2 quorum sensing system; activity change, % at 7.5 µM; Vibrio harveyi JMH597 AI-2 luminescence/OD600 ratio, 9 h; hits give low values; strain lacks LuxN and CqsS sensors; 0 = neutral-control median; 0.4% of 300,000 active; AID 2094; in the data active = activity change below about -75%, passing the limit was not always enough; inconclusive = no clear call, values can overlap the other calls;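 note: luminescence divided by OD600 gain over 9 h not by final OD600 alone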
PGC1a acetyl inh = modulators of PGC1a acetylation; U2OS PGC1a acetylation, AlphaScreen anti-acetyl-lysine; with virally co-expressed GCN5 acetyltransferase; inhibition, % at 15.6 µM; 0.17% of 350,000 active;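 active = every replicate shows inhibition of at least 40%; inconclusive = mean inhibition at least 40% but some replicate below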;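 note: 0% = neutral control wells and 100% = positive control wells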
* hit, by the source's call.

How did C/C(=N\NC(=O)CN1CCCCC1)c1cccc([N+](=O)[O-])c1 do in these assays?
HIF act: 0; Rce1 inhib: inactive; AI-2 QS modul: 4

How did CC(=O)Oc1ccc(-c2csnn2)cc1 do in these assays?
HIF act: 0; C2C12 statin: 7; Rce1 inhib: inactive; AI-2 QS modul: 22; PGC1a acetyl inh: 95*

Results for Fc1ccc(CSc2nnc(-c3ccncc3)o2)cc1 ?
HIF act: 2; C2C12 statin: 9; Rce1 inhib: inactive; AI-2 QS modul: -78*; PGC1a acetyl inh: 3

Results for Cn1c(=O)n(CC(=O)O)c(=O)c2c1nc1n2CCCN1Cc1ccccc1 ?
HIF act: 0; C2C12 statin: -1; Rce1 inhib: inactive; AI-2 QS modul: 3

Results for C[C@H]1CN([C@@H](C)CO)C(=O)c2cccc(NC(=O)CCCCCC(=O)Nc3ccccc3N)c2O[C@H]1CN(C)C(=O)Nc1ccc(C(F)(F)F)cc1 ?
PGC1a acetyl inh: -15

What do the screens show for `CN(C)S(=O)(=O)c1ccc(S(=O)(=O)N(CC(=O)Nc2ccccc2)CC2CCCO2)cc1` (configuration not stated)?
HIF act: -1; C2C12 statin: 85*; AI-2 QS modul: 23; PGC1a acetyl inh: -7

What do the screens show for `O=C1CCCc2ccccc2N1Cc1ccc(F)cc1`?
HIF act: 42*; Rce1 inhib: inactive; AI-2 QS modul: 2; PGC1a acetyl inh: 4

How did COCCCNC(=O)c1c(N)n(-c2cccc(S(N)(=O)=O)c2)c2nc3ccccc3nc12 do in these assays?
HIF act: 0; C2C12 statin: -2; Rce1 inhib: inactive; AI-2 QS modul: 10; PGC1a acetyl inh: -7

How did NC(=O)CSC1=Nc2ccccc2C2=NC(c3ccccc3)C(=O)N12 (configuration not stated) do in these assays?
HIF act: -1; Rce1 inhib: active; AI-2 QS modul: 30

How did C[C@H]1CN([C@@H](C)CO)S(=O)(=O)c2ccc(/C=C/c3ccccc3)cc2O[C@H]1CN(C)C(=O)NC1CCCC1 do in these assays?
C2C12 statin: 24; PGC1a acetyl inh: 2

How did O=P(CCCCCCCCCP(=O)(c1ccccc1)c1ccccc1)(c1ccccc1)c1ccccc1 do in these assays?
HIF act: 0; C2C12 statin: 59; Rce1 inhib: inactive; AI-2 QS modul: 3; PGC1a acetyl inh: 78*

Results for Cc1cc(NS(=O)(=O)c2ccc(NC(=O)Cc3cccs3)cc2)no1 ?
HIF act: 0; C2C12 statin: -31; Rce1 inhib: inactive; AI-2 QS modul: -78*; PGC1a acetyl inh: 4

What do the screens show for `Cc1noc(C)c1NC(=O)N[C@H]1CC[C@H](CCNC(=O)C2CCC2)O[C@H]1CO`?
C2C12 statin: 2; PGC1a acetyl inh: -1

Results for S=C(Nc1ccc2cn[nH]c2c1)Nc1ccccc1Cl ?
HIF act: 11*; Rce1 inhib: inactive; AI-2 QS modul: 20

What do the screens show for `C=CCn1c(-c2cccnc2Cl)nc2cc(Cl)c(Cl)cc21`?
HIF act: 1; C2C12 statin: 23; Rce1 inhib: inactive; AI-2 QS modul: 11; PGC1a acetyl inh: 8

Results for O=C(O)c1ccc(N/N=C/c2ccc(F)c(F)c2)cc1 ?
HIF act: 0; C2C12 statin: 6; Rce1 inhib: inactive; AI-2 QS modul: -94*

What do the screens show for `CC(=O)N1CCC(=NNC(=O)c2cc3ccccc3cc2O)CC1`?
HIF act: 45*; C2C12 statin: 25; Rce1 inhib: inactive; AI-2 QS modul: 25; PGC1a acetyl inh: -12

What do the screens show for `COc1ccc(N(C(=O)c2ccn[nH]2)C(C(=O)NC(C)(C)C)c2ccc(F)cc2)cc1` (configuration not stated)?
HIF act: 0; C2C12 statin: 88*; Rce1 inhib: inactive; AI-2 QS modul: -9; PGC1a acetyl inh: -3

How did CCc1sc(NC(=O)COC)nc1-c1ccccc1 do in these assays?
HIF act: -2; C2C12 statin: 12; Rce1 inhib: inactive; AI-2 QS modul: 4; PGC1a acetyl inh: -4

Results for COc1ccc(NC(=O)N(C)C[C@H]2Oc3ccc(NS(=O)(=O)c4cn(C)cn4)cc3C(=O)N([C@@H](C)CO)C[C@@H]2C)cc1 ?
C2C12 statin: 31; PGC1a acetyl inh: -5

Results for CC(=O)N1CC2(C1)[C@H](c1ccc(-c3ccc(C#N)cc3)cc1)[C@@H](CO)N2C(=O)C1CC1 ?
PGC1a acetyl inh: 3

Results for Cc1noc(C)c1NC(=O)NCC[C@H]1CC[C@@H](NC(=O)c2ccncc2)[C@H](CO)O1 ?
C2C12 statin: 9; PGC1a acetyl inh: 1

How did CCOc1ccc(NC(=O)CN(Cc2ccccc2)S(C)(=O)=O)cc1 do in these assays?
HIF act: 1; C2C12 statin: 110*; Rce1 inhib: inactive; AI-2 QS modul: 16; PGC1a acetyl inh: -4

How did O=C(O)c1ccc(N/N=C/c2cccc(C(F)(F)F)c2)cc1 do in these assays?
HIF act: 4; C2C12 statin: -86; Rce1 inhib: inactive; AI-2 QS modul: -93*; PGC1a acetyl inh: 10

What do the screens show for `O=C(NCC1CC1)Nc1ccccc1F`?
HIF act: 0; C2C12 statin: 5; Rce1 inhib: inactive; AI-2 QS modul: 15; PGC1a acetyl inh: 83*

What do the screens show for `O=c1[nH]c2ccc(S(=O)(=O)N3CCN(C4CCCCC4)CC3)cc2[nH]c1=O`?
HIF act: 0; C2C12 statin: -4; Rce1 inhib: active; AI-2 QS modul: 24; PGC1a acetyl inh: -3

What do the screens show for `C[C@@H]1CCCCO[C@H](CN(C)S(=O)(=O)c2ccc(F)cc2)[C@H](C)CN([C@@H](C)CO)C(=O)c2cc(NC(=O)Cc3ccccc3)ccc2O1`?
C2C12 statin: 152*; PGC1a acetyl inh: -1

What do the screens show for `O=S(=O)(c1ccc(S(=O)(=O)N2CCN(C3CCCCC3)CC2)cc1)N1CCCCCC1`?
C2C12 statin: 10; PGC1a acetyl inh: -2

What do the screens show for `COc1ccc(CN(CCC(c2ccccc2)C2CCOC(C)(C)C2)C(C)=O)cc1` (configuration not stated)?
HIF act: 0; Rce1 inhib: inactive; AI-2 QS modul: 9; PGC1a acetyl inh: -11

Results for CC(C)C#Cc1cnc2c(c1)C(=O)N([C@H](C)CO)C[C@@H](C)[C@H](CN(C)C(=O)Nc1ccccc1)O2 ?
C2C12 statin: 4; PGC1a acetyl inh: 2

What do the screens show for `C[C@@H]1CN([C@H](C)CO)C(=O)c2cc(NS(C)(=O)=O)ccc2O[C@@H](C)CCCCO[C@H]1CN(C)Cc1ccc(C(=O)O)cc1`?
PGC1a acetyl inh: 10

What do the screens show for `CCOc1nc(-c2ccccc2Cl)nc2ccccc12`?
HIF act: 0; Rce1 inhib: inactive; AI-2 QS modul: 21; PGC1a acetyl inh: 3
